# Assay results from PubChem BioAssay (NCATS).
# Results filed as inconclusive are left out. Entries that show only a call come without a potency. Values without a mark were called inactive. The source made the active and inactive calls. Calls come from the whole dose curve; as a rule, active = well fitted inhibition curve with a large enough effect; inconclusive = small, poorly fitted or top-dose-only effect; inactive = flat fitted curve, though single readings scatter.
# Test: BET inhibitor-based combinations targeting novel dependencies in MECOM-rearranged (r) AML: AML-191 cell line (AID 2202236; note: nearly all actives have a fitted effect of over 35% in size)
# Details: AML-191 viability, CellTiter-Glo luminescence, 48 h; series mostly up to 46 µM
# Summary of the method: (§1)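 Cells were plated at 500 per well and exposed to an 11-point dose series of each drug for 48 hr. Viability was measured by CellTiter-Glo luminescence, normalized to DMSO and empty-well controls, and summarized as AUC and per-cell-line Z-AUC.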
# Potency is the fitted concentration of half-maximal effect.
Structure (SMILES),Potency,viability (% of control)
O=C(Nc1ccccc1)Nc1ccc(-c2ccc(C(=O)[C@@H]3CCC[C@H]3C(=O)O)cc2)cc1,inactive,
CO[C@H]1O[C@@H]2O[C@@]3(C)CC[C@H]4[C@H](C)CC[C@@H]([C@H]1C)[C@@]24OO3,16.6 µM (active),
CCOC(=O)[C@H](CCc1ccccc1)N[C@H]1CCc2ccccc2N(CC(=O)O)C1=O,inactive,
CSC[C@H]1CN(Cc2c[nH]c3c(N)ncnc23)C[C@@H]1O,inactive,
CCOc1cc(/C=C2/C(=O)N(c3ccccc3)N=C2C)cc(Cl)c1OCC(=O)OC,inactive,
N#CC(c1ccnc(NCCc2cccnc2)n1)c1nc2ccccc2s1 (configuration not stated),16.6 µM (active),
O=c1cc(N2CCOCC2)oc2c(-c3ccc4c(c3)OCCO4)csc12,5.25 µM (active),
C[C@@H]1N=C(N)NC(N(C)C)=N1,inactive,
Cc1noc(C)c1-c1ccc(-c2cc(C(N)=O)c(NC(N)=O)s2)c(O[C@H]2CCNC2)c1,inactive,
CC(C)=CCC/C(C)=C/CC/C(C)=C/CSc1ccccc1C(=O)O,inactive,
Cc1ccc(Sc2ccccc2N2CCNCC2)c(C)c1,18.6 µM (active),
O=C(O)/C=C/c1ccc(Cn2ccnc2)cc1,inactive,
C[C@]12CCC3=C4CCC(=O)C=C4CC[C@H]3[C@@H]1CC[C@@]2(O)CC#N,inactive,
CC(C)(C(=O)NCC(F)(F)C(F)(F)F)C(=O)N[C@@H]1C(=O)Nc2ccccc2-c2ccccc21,inactive,
CCO[C@@H]1OC(=O)C[C@@H]1NC(=O)[C@@H]1CCCN2C(=O)CC[C@H](NC(=O)c3nccc4ccccc34)C(=O)N12,inactive,
CC(=O)NCC(=O)N1[C@@H]2CC[C@H]1c1ccc(Nc3ncc(C(F)(F)F)c(NC4CCC4)n3)cc12,0.833 µM (active),

Structure (SMILES),Potency,viability (% of control)
COc1ccc(/C=C\c2cc(OC)c(OC)c(OC)c2)cc1O,0.0132 µM (active),
CN(C)C/C=C/C(=O)Nc1cc2c(Nc3ccc(F)c(Cl)c3)ncnc2cc1O[C@H]1CCOC1,7.42 µM (active),
CC[C@H](CO)Nc1nc(NCc2ccccc2)c2ncn(C(C)C)c2n1,23.5 µM (active),
COc1ccc(C(=O)N2CCN(C(=O)/C=C/c3ccc(Br)cc3)CC2)cc1,inactive,
C[C@@H]1C(=O)OC2[C@H](O)[C@]34[C@H]5C[C@@H](C(C)(C)C)[C@]36[C@@H](OC(=O)[C@@H]6O)O[C@@]4(C(=O)O5)[C@]21O (some centres not stated),inactive,
Cc1ccc(-c2ncn(-c3ccc(Nc4nccc(-c5cccc(N6CCOCC6)c5)n4)cc3)n2)cn1,2.35 µM (active),
Cc1ccc2cc(-c3c(C)ccc(C(=O)c4c(-c5ccccc5)n(C)n(-c5ccccc5)c4=O)c3N)ccc2n1,inactive,
O=C(c1ccc(Nc2nc(C3CC3)cn3c(-c4cn[nH]c4)cnc23)c(F)c1)N1CCOCC1,20.9 µM (active),
O=C(O)CCC=CCC[C@@H]1[C@H](N2CCCCC2)[C@@H](O)C[C@@H]1OCc1ccc(-c2ccccc2)cc1,inactive,
CN(C)CC[C@H](CSc1ccccc1)Nc1ccc(S(=O)(=O)NC(=O)c2ccc(N3CCN(Cc4ccccc4-c4ccc(Cl)cc4)CC3)cc2)cc1[N+](=O)[O-],2.35 µM (active),
CC(C)(C)c1nc2c3cc[nH]c(=O)c3c3cc(F)ccc3c2[nH]1,0.662 µM (active),
Cn1c(-c2ccccc2C(F)(F)F)nnc1C12CCC(c3noc(C4CC(F)(F)C4)n3)(CC1)CC2,inactive,
COCCNc1cc(NC(=O)N2CCCc3cc(CN4CCN(C)CC4=O)c(C=O)nc32)ncc1C#N,,96.5% [at 8.46 µM]
CC(C)c1ccc(Cn2ccc3c4c(N)nc(NC5CC5)nc4ccc32)cc1,1.32 µM (active),
CO[C@H]1/C=C/O[C@@]2(C)Oc3c(C)c(O)c4c(O)c(c5c(nc6cc(C)ccn65)c4c3C2=O)NC(=O)/C(C)=C\C=C\[C@H](C)[C@H](O)[C@@H](C)[C@@H](O)[C@@H](C)[C@H](OC(C)=O)[C@@H]1C,inactive,
COC(=O)[C@H](CCCN=C(N)N)NS(=O)(=O)c1ccc(C)cc1,inactive,

# Test: BET inhibitor-based combinations targeting novel dependencies in MECOM-rearranged (r) AML: AML-194 cell line (AID 2202237; note: nearly all actives have a fitted effect of over 40% in size)
# Details: AML-194 (MECOM-r AML) viability, CellTiter-Glo, 48 h; series mostly up to 46 µM
# Summary of the method: as §1
Structure (SMILES),Potency,viability (% of control)
O=C(Nc1ccccc1)Nc1ccc(-c2ccc(C(=O)[C@@H]3CCC[C@H]3C(=O)O)cc2)cc1,inactive,
CCOC(=O)[C@H](CCc1ccccc1)N[C@H]1CCc2ccccc2N(CC(=O)O)C1=O,inactive,
CSC[C@H]1CN(Cc2c[nH]c3c(N)ncnc23)C[C@@H]1O,inactive,
CCOc1cc(/C=C2/C(=O)N(c3ccccc3)N=C2C)cc(Cl)c1OCC(=O)OC,inactive,
N#CC(c1ccnc(NCCc2cccnc2)n1)c1nc2ccccc2s1 (configuration not stated),18.6 µM (active),
O=c1cc(N2CCOCC2)oc2c(-c3ccc4c(c3)OCCO4)csc12,2.95 µM (active),
C[C@@H]1N=C(N)NC(N(C)C)=N1,inactive,
Cc1noc(C)c1-c1ccc(-c2cc(C(N)=O)c(NC(N)=O)s2)c(O[C@H]2CCNC2)c1,inactive,
CCN(C(=O)c1ccccc1OC)c1cc2c(cc1N1CCNC[C@H]1C)n(C)c(=O)n2C,inactive,
CC(C)=CCC/C(C)=C/CC/C(C)=C/CSc1ccccc1C(=O)O,inactive,
Cc1ccc(Sc2ccccc2N2CCNCC2)c(C)c1,11.8 µM (active),
O=C(O)/C=C/c1ccc(Cn2ccnc2)cc1,inactive,
CC(C)(C(=O)NCC(F)(F)C(F)(F)F)C(=O)N[C@@H]1C(=O)Nc2ccccc2-c2ccccc21,inactive,
CCO[C@@H]1OC(=O)C[C@@H]1NC(=O)[C@@H]1CCCN2C(=O)CC[C@H](NC(=O)c3nccc4ccccc34)C(=O)N12,inactive,
CC(=O)NCC(=O)N1[C@@H]2CC[C@H]1c1ccc(Nc3ncc(C(F)(F)F)c(NC4CCC4)n3)cc12,0.662 µM (active),
N#C/C(=C1/Nc2ccccc2S1)c1ccnc(OCc2ccc(CN3CCOCC3)cc2)n1,20.9 µM (active),
CN(C)C/C=C/C(=O)Nc1cc2c(Nc3ccc(F)c(Cl)c3)ncnc2cc1O[C@H]1CCOC1,7.42 µM (active),
COc1ccc(C(=O)N2CCN(C(=O)/C=C/c3ccc(Br)cc3)CC2)cc1,inactive,
C[C@@H]1C(=O)OC2[C@H](O)[C@]34[C@H]5C[C@@H](C(C)(C)C)[C@]36[C@@H](OC(=O)[C@@H]6O)O[C@@]4(C(=O)O5)[C@]21O (some centres not stated),inactive,
Cc1ccc(-c2ncn(-c3ccc(Nc4nccc(-c5cccc(N6CCOCC6)c5)n4)cc3)n2)cn1,2.95 µM (active),
O=c1sn(-c2cccc3ccccc23)c(=O)n1Cc1ccccc1,14.8 µM (active),
Cc1ccc2cc(-c3c(C)ccc(C(=O)c4c(-c5ccccc5)n(C)n(-c5ccccc5)c4=O)c3N)ccc2n1,inactive,
Cc1nc2ccc(CN(C)c3ccc(C(=O)N[C@@H](CCC(=O)O)C(=O)O)s3)cc2c(=O)[nH]1,0.332 µM (active),
CN(C)CC[C@H](CSc1ccccc1)Nc1ccc(S(=O)(=O)NC(=O)c2ccc(N3CCN(Cc4ccccc4-c4ccc(Cl)cc4)CC3)cc2)cc1[N+](=O)[O-],1.86 µM (active),
Cn1c(-c2ccccc2C(F)(F)F)nnc1C12CCC(c3noc(C4CC(F)(F)C4)n3)(CC1)CC2,inactive,
COCCNc1cc(NC(=O)N2CCCc3cc(CN4CCN(C)CC4=O)c(C=O)nc32)ncc1C#N,,95.1% [at 8.46 µM]
CC(C)c1ccc(Cn2ccc3c4c(N)nc(NC5CC5)nc4ccc32)cc1,1.48 µM (active),
CO[C@H]1/C=C/O[C@@]2(C)Oc3c(C)c(O)c4c(O)c(c5c(nc6cc(C)ccn65)c4c3C2=O)NC(=O)/C(C)=C\C=C\[C@H](C)[C@H](O)[C@@H](C)[C@@H](O)[C@@H](C)[C@H](OC(C)=O)[C@@H]1C,inactive,
COC(=O)[C@H](CCCN=C(N)N)NS(=O)(=O)c1ccc(C)cc1,inactive,
CC#Cc1cncc(-c2ccc3c(c2)[C@@]2(N=C(C)C(N)=N2)C2(CCC(OC)CC2)C3)c1 (some centres not stated),inactive,
